From ChEMBL document CHEMBL4513216, “Probing the Open Global Health Chemical Diversity Library for Multistage-Active Starting Points for Next-Generation Antimalarials” (ACS Infect Dis, 2020) come the findings set out here.

Screen size: about 69,000 compounds; about 8,600 (12%) showed an effect of 50% or more. For the sample, strong results were picked, then their nearest neighbours and some compounds at random.

In the experiment the test system is Plasmodium berghei. Nature of the experiment: Screen against P. berghei liver stage (PbLuc), transformed with Luciferase, at 10uM. The class given is functional, HepG2. The note with it: tested at 10 uM.
Take `Cc1cc(O)nc(C2CCCN(CCO)C2)n1` (stereo not drawn): the INHIBITION was -0.232%. Regarding `Cc1cnc(N2CCCC3(CCOCC3)C2)nc1`, the INHIBITION was determined as -22.1%.

As for `CCN1CCC(NC(=O)Cc2csc(C(C)(C)C)n2)CC1`, the INHIBITION stood at 50.5%.

In the case of `c1ccc(CN2CCOC3(CCN(c4ncccn4)CC3)C2)nc1`, the INHIBITION is listed as 14.2%.

Consider `COc1ccc(C(=O)n2nc(C)c(C)c2C)cc1`, for which the INHIBITION amounted to 30.7%. Take `Cc1cccc(C(C(=O)NCc2cc(C)[nH]n2)N(C)C)c1` (stereo not drawn): the INHIBITION amounted to 3.69%. For the compound `N#Cc1cc(Cl)ccc1N1CCOC(C(N)=O)C1` (stereo not drawn), the INHIBITION is reported as 32.5%. The result for `COc1ccc(C(=O)C2CCCN(Cc3ccon3)C2)c(OC)c1` (stereo not drawn) reads 47.7%; that for `CCOc1cccc(CNC2CCCN(Cc3noc(C)n3)C2)c1` (stereo not drawn), 47%. On to `CCCN1CCCC1c1nc(Cc2ccc(F)cc2)no1` (stereo not drawn), for which the INHIBITION is on record as 23.5%. The result for `CN(CCNC(=O)NCc1ccsc1)C1CCCC1` reads -43.5%; that for `O=C(c1ccc(S(=O)(=O)NCCc2ccncc2)cc1)N1CCCC1`, 57.6%. Turning to `O=C(CC1CC2(CCN(CC3CC3)CC2)Oc2ccccc21)NC1CC1` (stereo not drawn), the INHIBITION is reported as 7.5%.

Regarding `COC(=O)c1sccc1S(=O)(=O)N1CCc2c(ncnc2N(C)C)C1`, the INHIBITION came out at 58.1%. In the case of `O=C(CCCc1nc(C2CC2)no1)N1CCCC(c2ccn[nH]2)C1` (stereo not drawn), the INHIBITION turned out to be 52.6%. The result for `CCn1cc(-n2cc3nc(N4CCOCC4)[nH]cc-3c2=O)cn1` reads -37.9%; that for `O=C([C@H]1CCCO1)N1CCN(Cc2cccnc2)c2ncccc2C1`, 15.4%. Turning to `CCOc1ccccc1CC(=O)N1C[C@@H](C(=O)O)[C@H](C2CC2)C1`, the INHIBITION was 2.66%.

Take `Cc1ccc(C(CNCc2cccn2C)N2CCOCC2)s1` (stereo not drawn): the INHIBITION is 38%. In the case of `O=C(NCCNc1ncccn1)C1CC(=O)N(Cc2ccccc2)C1` (stereo not drawn), the INHIBITION came to -24.2%. As for `CCS(=O)(=O)N1Cc2nccn2CC(Cn2cncn2)C1` (stereo not drawn), the figure is 20.6%; as for `COc1ccc(C(=O)N2CC[C@@]3(O)CCCC[C@H]3C2)cc1OC`, 44.3%. As to `COc1ccccc1NC(=O)CSC1CCc2ccccc2NC1=O` (stereo not drawn), the INHIBITION was 10.8%.

Turning to `O=C(O)c1ccccc1CN1CCOC(CCc2ccncn2)C1` (stereo not drawn), the INHIBITION worked out at 20.8%.

On to `Cc1cc(C)c(C(=O)N[C@H](C(N)=O)c2ccccc2)c(=O)[nH]1`, for which the INHIBITION is listed as -31.4%. `O=C(NC1CCN(CC2CC2)C1)c1ccc(C(=O)c2cc[nH]c2)cc1` (stereo not drawn): the INHIBITION is 10.6%. Regarding `CN(C)C(=O)N1CCOCC2(CCN(c3ncccn3)C2)C1` (stereo not drawn), the INHIBITION is on record as -5.29%.

Turning to `CC(Cn1cccn1)n1cnc2cccc(F)c2c1=O` (stereo not drawn), the INHIBITION stood at 30%.

`CCN(C(=O)NCc1ccc(C)cc1OC)C(C)c1cccnc1` (stereo not drawn): the INHIBITION stood at 29.8%. For the compound `O=C(c1cnc2ccc(F)cc2c1NCc1ccco1)N1CCCC1`, the INHIBITION is on record as 37.2%.

In the case of `CC(C)(C)S(=O)(=O)c1ccc(N2CCC(n3ccnc3)CC2)cn1`, the INHIBITION is listed as 34.5%.

Regarding `CCCc1noc(CCC(=O)N2CCCC(c3ccn[nH]3)C2)n1` (stereo not drawn), the INHIBITION worked out at 16.8%. On to `CC(C)c1nc(CC(=O)Nc2cnccc2O)cs1`, for which the INHIBITION is 29.4%. On to `CC(C)(O)CCc1ccc(C(=O)N2CCN(CC(F)(F)F)CC2)cc1`, for which the INHIBITION was found to be 52.6%.

Consider `Cc1ccc(N2CCC3(CN(Cc4cccs4)CCC3(F)F)C2)nn1` (stereo not drawn), for which the INHIBITION was found to be 61.3%. As for `CC(=O)N1CCSCC1c1ccc(C)o1` (stereo not drawn), the figure is -13.8%. On to `NC(=O)C1CN(c2ccc3c(Cl)ccnc3c2F)CCO1` (stereo not drawn), for which the INHIBITION is -22.4%.

Consider `Cc1ccc(N2CCC3(CN(CCO)CCC3(F)F)C2)nn1` (stereo not drawn), for which the INHIBITION turned out to be 39.5%.

With `CC(C)CC1SCC(=O)Nc2c1cnn2-c1ccccc1F` (stereo not drawn), the INHIBITION is listed as 13%. With `Fc1ccc(CN2CCC(F)(F)C3(CCN(c4cnccn4)C3)C2)cc1` (stereo not drawn), the INHIBITION is given as 1.61%. With `CNC(=O)C1CCCCN1C(=O)CCn1cnc2sccc2c1=O` (stereo not drawn), the INHIBITION came to 52.6%. For `NC(=O)COc1ccc(CNCc2c(F)cccc2F)cc1`, the INHIBITION is on record as 31.1%. For `COc1ccc(CNCc2cn(C)nc2C)cc1`, the INHIBITION was found to be 24.8%.

In the case of `COc1ccccc1CNC(=O)Cn1nc(-c2ccc(F)cc2)oc1=O`, the INHIBITION worked out at -16.1%. With `O=C(CN1CCN(CC(O)C2CC2)CC1)NCc1ccccc1` (stereo not drawn), the INHIBITION is reported as -24.6%.

On to `NC(=O)c1ccccc1Oc1cnc(C2CCCN2)cn1` (stereo not drawn), for which the INHIBITION was -38.3%. The result for `O=C(CN1CCCC1c1nc(Cc2ccc(F)cc2)no1)NC1CC1` (stereo not drawn) reads 62%; that for `CCOc1cccc2c1OCC(=O)N(c1ccc(N(C)C)cc1)C2`, 45.5%; that for `O=C(NCC(F)F)c1ccc(S(=O)(=O)NCCc2ccncc2)cc1`, 52.2%. For the compound `COc1ccc(CN(C)c2nccc(-c3cn(C)nc3C)n2)cc1`, the INHIBITION worked out at -7.76%.

Turning to `Cc1nc(C2CCCN(C(=O)CCCn3cccn3)C2)no1` (stereo not drawn), the INHIBITION amounted to 53.5%. For `CNC(=O)C1CCN(c2cc(C3CCNCC3)nc(C)n2)C1` (stereo not drawn), the INHIBITION is 26.4%. For the compound `CN(Cc1ccc(Cl)s1)C(=O)Cn1nc(-c2ccc(F)cc2)oc1=O`, the INHIBITION was 66.1%. Turning to `CCOC(=O)[C@]12CCCN(Cc3nccs3)C[C@H]1CN(CC(C)C)C2`, the INHIBITION came to -13%. `CC(C)c1cc(NC(=O)Cn2cnc3ccccc3c2=O)[nH]n1`: the INHIBITION is given as -27.4%.

Take `O=C(N1CCOCC1)[C@@]12CCO[C@@H]1CCN(C1CCCC1)C2`: the INHIBITION came to 8.67%. As for `C=C/C=c1\c(=C/C)oc2c(NCc3ccccc3)ncnc12`, the figure is 60.3%; as for `O=C(c1cc(C2CCCCN2CCO)n[nH]1)N1CCOCC1` (stereo not drawn), -0.902%.
